The values that follow come from the supplement of paper PMC13380429.

Values without a mark were called inactive.

This assay relates to Vero E6 infected with SARS-CoV-2. Nature of the assay: inhibition of SARS-CoV-2 cytopathic effect; higher = more antiviral protection, active = above 15. The settings on record: 48 h. For orientation: Protection from cytopathic effect is a common read-out in antiviral testing.

As to `CC[C@H]1OC(=O)[C@@](C)(F)C(=O)[C@H](C)[C@@H](O[C@@H]2O[C@H](C)C[C@H](N(C)C)[C@H]2O)[C@](C)(OC)C[C@@H](C)C(=O)[C@H](C)[C@H]2N(CCCCn3cc(-c4cccc(N)c4)nn3)C(=O)O[C@]12C` [solithromycin], the “inhibition of SARS-CoV-2 cytopathic effect” value (“inhibition” below) is 0.98% (1 nM); 0.59% (8.33 nM); 0.05% (100 nM); -0.9% (833.33 nM); -4.38% (10000 nM).
The corresponding values for `CC1=NN=C(c2ccc(N)cc2)c2cc3c(cc2C1)OCO3` are -2.65%, -5.13%, -1.01%, 2.88% and 0.44%.
Regarding `CCc1cc2cc(OC)c(OC)cc2c(Cc2ccccc2)n1` [moxaverine], the “inhibition” value was 3.28% (1 nM); 0.47% (8.33 nM); 0.44% (100 nM); 0.83% (833.33 nM); 4.26% (10000 nM).
For `O=C(CCCCCCNC(=O)c1cnc(N(c2ccccc2)c2ccccc2)nc1)NO`, the “inhibition” value runs as follows: (1 nM) -0.34%; (8.33 nM) -1.04%; (100 nM) 2.13%; (833.33 nM) -4.05%; (10000 nM) -10.5%.
The corresponding values for `Nc1nc(-c2ccc(Cl)c(Cl)c2)c(-c2ccncc2)s1` are -1.24%, 1.18%, -2.7%, -2.03% and -0.28%.
The corresponding values for `NCCCCCC(=O)O` [aminocaproic-acid] are -7.62%, -2.22%, 1.68%, 1.01% and -2.29%.
The corresponding values for `C[C@](O)(COc1ccc(C#N)cc1)C(=O)Nc1ccc(C#N)c(C(F)(F)F)c1` [ostarine] are -0.2%, -1.03%, 1.02%, -1.16% and 1.37%.
For the compound `C=C1CC[C@@H]2[C@](C)(CO)[C@H](O)CC[C@@]2(C)[C@@H]1C/C=C1/C(=O)OC[C@H]1O` [andrographolide], the “inhibition” value reads like this: (1 nM) -3.07%; (8.33 nM) -2.2%; (100 nM) -0.1%; (833.33 nM) 8.92%; (10000 nM) 32.5% (active).
The matching figures for `O=C(O)C(=O)c1cn(Cc2ccccc2)c2ccc(-c3ccc(OC(F)(F)F)cc3)cc12` [tiplaxtinin]: 2.16%, 2.56%, 3.44%, 2.13% and 4.09%.
Take `CC(=O)N[C@H](Cc1ccc2ccccc2c1)C(=O)N[C@H](Cc1ccc(Cl)cc1)C(=O)N[C@H](Cc1cccnc1)C(=O)N[C@@H](CO)C(=O)N[C@@H](Cc1ccc(NC(=O)[C@@H]2CC(=O)NC(=O)N2)cc1)C(=O)N[C@H](Cc1ccc(NC(N)=O)cc1)C(=O)N[C@@H](CC(C)C)C(=O)N[C@@H](CCCCNC(C)C)C(=O)N1CCC[C@H]1C(=O)N[C@H](C)C(N)=O` [degarelix]: the “inhibition” value is -0.25% (1 nM); 1.93% (8.33 nM); 3.06% (100 nM); 1.45% (833.33 nM); 2.25% (10000 nM).
For `CC(C)[N+](C)(CCOC(=O)C1c2ccccc2Oc2ccccc21)C(C)C` [propantheline], the “inhibition” value reads like this: (1 nM) 0.61%; (8.33 nM) 0.91%; (100 nM) -0.81%; (833.33 nM) -1.32%; (10000 nM) -0.04%.
The matching figures for `COC(=O)C1=C(C)NC(C)=C(C(=O)OCCN(C)Cc2ccccc2)C1c1cccc([N+](=O)[O-])c1` (stereo not given) [nicardipine]: 0.9%, 0.28%, 0.23%, -0.11% and -1.36%.
The matching figures for `COc1cc(C(=O)NCC2(N(C)C)CCCC2)cc(OC)c1OCc1ccccc1`: 0.5%, 4.04%, 5.81%, -2.21% and -8%.
The matching figures for `CN1Cc2c(C(=O)OC(C)(C)C)ncn2-c2ccsc2C1=O`: 2.57%, 3.55%, 1.79%, 1.66% and -0.64%.
In the case of `C[C@](N)(Cc1ccc(O)c(O)c1)C(=O)O` [methyldopa], the “inhibition” value was -0.96% (1 nM); 0.87% (8.33 nM); -0.52% (100 nM); -1.66% (833.33 nM); 0.52% (10000 nM).
The matching figures for `O=C1NCCN1CCN1CCC(c2cn(-c3ccc(F)cc3)c3ccc(Cl)cc23)CC1` [sertindole]: -2.53%, -4.63%, -2.36%, -5.98% and -11.3%.
